Laboratory results reported in the supplement of paper PMC10037445.
Whole data set: some 2,900 compounds, median “NF-kB SEAP reporter activity, fold change vs agonist alone” near 0.99, cut for the highest 2% near 2.6. This excerpt belongs to a sample that is enriched for the highest values.

Assays:
RAW-Dual [1] = experiment: NF-kB SEAP reporter activity, fold change vs agonist alone; cytotoxicity flag (confluency mask): cytotoxic (confluency <70% of control); higher = enhanced NF-kB activity
Outline: (§1)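 Supernatant from RAW-Dual macrophages was read after 20 hours for IRF by QuantiLuc luminescence and for NF-κB by QuantiBlue absorbance at 620 nm. The cells (50,000 cells/well in DMEM, 384-well plates, 37 °C, 5% CO2) had received 50 nL of library stock by pin tool and, 1 h later, a PRR agonist. Reporter activity is expressed relative to agonist-alone wells as fold change, and wells were flagged cytotoxic if IncuCyte confluency was under 70% of agonist controls in both mask sets.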

RAW-Dual [2] = experiment: NF-kB SEAP reporter activity, fold change vs agonist alone; higher = enhanced NF-kB activity; details: library stock concentration (final ~1000-fold dilution): 10 mM
Outline: as §1

RAW-Dual [3] = experiment: NF-kB SEAP reporter activity, fold change vs agonist alone; cytotoxicity flag (confluency mask): not cytotoxic; higher = enhanced NF-kB activity
Outline: as §1

[4] = agonist: ODN 1826 (TLR9) 0.5 ug/mL
[5] = agonist: Pam2CSK4 (TLR2/6) 0.1 ug/mL
[6] = agonist: Pam3CSK4 (TLR2/1) 0.1 ug/mL
[7] = cytotoxicity flag (confluency mask): cytotoxic (confluency <70% of control), agonist: MPLA (TLR4) […]
[8] = cytotoxicity flag (confluency mask): not cytotoxic, agonist: Imiquimod (TLR7) […]
[9] = cytotoxicity flag (confluency mask): not cytotoxic, agonist: MPLA (TLR4) […]

With `CNCCC(Oc1cccc2ccccc12)c1cccs1` (stereo unspecified) (library stock concentration (final ~1000-fold dilution): 10 mM) the “NF-kB SEAP reporter activity” value (RAW-Dual [1]; agonist: LPS (TLR4) 0.1 ug/mL) was 1.1, the “NF-kB SEAP reporter activity” value (RAW-Dual [1]; [4]) was 0.191 and the “NF-kB SEAP reporter activity” value (RAW-Dual [1]; [5]) was 0.797. The “NF-kB SEAP reporter activity” value (RAW-Dual [1]; [6]) was 0.525.

In the case of `CNCCC(Oc1cccc2ccccc12)c1cccs1` (stereo unspecified), the “NF-kB SEAP reporter activity” value (RAW-Dual [2]; [7]) is reported as 1.98.

In the case of `OCC1OC(c2ccc(Cl)c(Cc3ccc(OC4CCOC4)cc3)c2)C(O)C(O)C1O` (stereo unspecified), the “NF-kB SEAP reporter activity” value (RAW-Dual [2]; [8]) is reported as 0.973 and the “NF-kB SEAP reporter activity” value (RAW-Dual [2]; [9]) is reported as 1.06.

In the case of `OCC1OC(c2ccc(Cl)c(Cc3ccc(OC4CCOC4)cc3)c2)C(O)C(O)C1O` (stereo unspecified) (library stock concentration (final ~1000-fold dilution): 10 mM), the “NF-kB SEAP reporter activity” value (RAW-Dual [3]; agonist: LPS (TLR4) 0.1 ug/mL) is reported as 1.12, the “NF-kB SEAP reporter activity” value (RAW-Dual [3]; [4]) is reported as 1.07 and the “NF-kB SEAP reporter activity” value (RAW-Dual [3]; [5]) is reported as 0.963. For the same compound, the “NF-kB SEAP reporter activity” value (RAW-Dual [3]; [6]) was 0.983.

In the case of `COc1ccc(S(=O)(=O)NCc2ccc(C(=O)NCCc3ccc(Cl)cn3)cc2)cc1` (library stock concentration (final ~1000-fold dilution): 10 mM), the “NF-kB SEAP reporter activity” value (RAW-Dual [3]; agonist: LPS (TLR4) 0.1 ug/mL) is reported as 1.36, the “NF-kB SEAP reporter activity” value (RAW-Dual [3]; [4]) is reported as 1.15 and the “NF-kB SEAP reporter activity” value (RAW-Dual [3]; [5]) is reported as 0.849. The “NF-kB SEAP reporter activity” value (RAW-Dual [3]; [6]) was 1.49.

In the case of `COc1ccc(CNC(=O)Nc2ncc([N+](=O)[O-])s2)cc1` (library stock concentration (final ~1000-fold dilution): 10 mM), the “NF-kB SEAP reporter activity” value (RAW-Dual [3]; agonist: LPS (TLR4) 0.1 ug/mL) is reported as 2.74, the “NF-kB SEAP reporter activity” value (RAW-Dual [3]; [4]) is reported as 1.64 and the “NF-kB SEAP reporter activity” value (RAW-Dual [3]; [5]) is reported as 0.864. The “NF-kB SEAP reporter activity” value (RAW-Dual [3]; [6]) was 1.32.

In the case of `O=C(Nc1ncc([N+](=O)[O-])s1)c1ccccc1O`, the “NF-kB SEAP reporter activity” value (RAW-Dual [2]; [9]) is reported as 0.945.

In the case of `COc1ccc(S(=O)(=O)NCc2ccc(C(=O)NCCc3ccc(Cl)cn3)cc2)cc1`, the “NF-kB SEAP reporter activity” value (RAW-Dual [2]; [8]) is reported as 0.318 and the “NF-kB SEAP reporter activity” value (RAW-Dual [2]; [9]) is reported as 1.19.

In the case of `O=C(Nc1ncc([N+](=O)[O-])s1)c1ccccc1O` (library stock concentration (final ~1000-fold dilution): 10 mM), the “NF-kB SEAP reporter activity” value (RAW-Dual [3]; agonist: LPS (TLR4) 0.1 ug/mL) is reported as 0.954, the “NF-kB SEAP reporter activity” value (RAW-Dual [3]; [4]) is reported as 1.21 and the “NF-kB SEAP reporter activity” value (RAW-Dual [3]; [5]) is reported as 0.573. For the same compound, the “NF-kB SEAP reporter activity” value (RAW-Dual [3]; [6]) was 0.684.

For `COc1ccc(CNC(=O)Nc2ncc([N+](=O)[O-])s2)cc1`, the “NF-kB SEAP reporter activity” value (RAW-Dual [2]; [8]) was 1.2 and the “NF-kB SEAP reporter activity” value (RAW-Dual [2]; [9]) was 1.68.

For `COCCOc1cnc2ccn(C(C)c3nnc4c(F)cc(-c5cnn(C)c5)cn34)c(=O)c2c1` (stereo unspecified), the “NF-kB SEAP reporter activity” value (RAW-Dual [2]; [8]) was 1.01 and the “NF-kB SEAP reporter activity” value (RAW-Dual [2]; [9]) was 1.01.

`COCCOc1cnc2ccn(C(C)c3nnc4c(F)cc(-c5cnn(C)c5)cn34)c(=O)c2c1` (stereo unspecified) (library stock concentration (final ~1000-fold dilution): 10 mM) was tested, and the “NF-kB SEAP reporter activity” value (RAW-Dual [3]; agonist: LPS (TLR4) 0.1 ug/mL) was 1.54, the “NF-kB SEAP reporter activity” value (RAW-Dual [3]; [4]) was 1.11 and the “NF-kB SEAP reporter activity” value (RAW-Dual [3]; [5]) was 1.11. For the same compound, the “NF-kB SEAP reporter activity” value (RAW-Dual [3]; [6]) was 1.13.

With `CCCCCCCCCCCCCCCC(=O)OCC(O)C1OC(O)=C(O)C1=O` (stereo unspecified) (library stock concentration (final ~1000-fold dilution): 10 mM) the “NF-kB SEAP reporter activity” value (RAW-Dual [3]; agonist: LPS (TLR4) 0.1 ug/mL) was 1.15, the “NF-kB SEAP reporter activity” value (RAW-Dual [3]; [4]) was 0.825 and the “NF-kB SEAP reporter activity” value (RAW-Dual [3]; [5]) was 0.949. The “NF-kB SEAP reporter activity” value (RAW-Dual [3]; [6]) was 0.67.

In the case of `CCCCCCCCCCCCCCCC(=O)OCC(O)C1OC(O)=C(O)C1=O` (stereo unspecified), the “NF-kB SEAP reporter activity” value (RAW-Dual [2]; [8]) is reported as 0.898 and the “NF-kB SEAP reporter activity” value (RAW-Dual [2]; [9]) is reported as 1.01.

In the case of `Cc1c[nH]c(-c2cnc(NCCNc3ccc(C#N)cn3)nc2-c2ccc(Cl)cc2Cl)n1`, the “NF-kB SEAP reporter activity” value (RAW-Dual [2]; [8]) is reported as 2.12 and the “NF-kB SEAP reporter activity” value (RAW-Dual [2]; [9]) is reported as 2.19.

In the case of `Cc1c[nH]c(-c2cnc(NCCNc3ccc(C#N)cn3)nc2-c2ccc(Cl)cc2Cl)n1` (library stock concentration (final ~1000-fold dilution): 10 mM), the “NF-kB SEAP reporter activity” value (RAW-Dual [3]; agonist: LPS (TLR4) 0.1 ug/mL) is reported as 3.08, the “NF-kB SEAP reporter activity” value (RAW-Dual [3]; [4]) is reported as 2.65 and the “NF-kB SEAP reporter activity” value (RAW-Dual [3]; [5]) is reported as 2.12. For the same compound, the “NF-kB SEAP reporter activity” value (RAW-Dual [3]; [6]) was 2.9.

In the case of `Cc1c[nH]c(-c2cnc(NCCNc3ccc(C#N)cn3)nc2-c2ccc(Cl)cc2Cl)n1.Cl`, the “NF-kB SEAP reporter activity” value (RAW-Dual [2]; [8]) is reported as 2.27 and the “NF-kB SEAP reporter activity” value (RAW-Dual [2]; [9]) is reported as 2.2.

`Cc1c[nH]c(-c2cnc(NCCNc3ccc(C#N)cn3)nc2-c2ccc(Cl)cc2Cl)n1.Cl` (library stock concentration (final ~1000-fold dilution): 10 mM) was tested, and the “NF-kB SEAP reporter activity” value (RAW-Dual [3]; agonist: LPS (TLR4) 0.1 ug/mL) was 2.97, the “NF-kB SEAP reporter activity” value (RAW-Dual [3]; [4]) was 2.78 and the “NF-kB SEAP reporter activity” value (RAW-Dual [3]; [5]) was 1.84. For the same compound, the “NF-kB SEAP reporter activity” value (RAW-Dual [3]; [6]) was 3.48.

In the case of `CCOC(=O)Nc1ccc(NCc2ccc(F)cc2)nc1N.O=C(O)/C=C/C(=O)O`, the “NF-kB SEAP reporter activity” value (RAW-Dual [2]; [8]) is reported as 0.871 and the “NF-kB SEAP reporter activity” value (RAW-Dual [2]; [9]) is reported as 1.23.

With `CCOC(=O)Nc1ccc(NCc2ccc(F)cc2)nc1N.O=C(O)/C=C/C(=O)O` (library stock concentration (final ~1000-fold dilution): 10 mM) the “NF-kB SEAP reporter activity” value (RAW-Dual [3]; agonist: LPS (TLR4) 0.1 ug/mL) was 1.03, the “NF-kB SEAP reporter activity” value (RAW-Dual [3]; [4]) was 1.1 and the “NF-kB SEAP reporter activity” value (RAW-Dual [3]; [5]) was 0.993. For the same compound, the “NF-kB SEAP reporter activity” value (RAW-Dual [3]; [6]) was 1.01.

In the case of `CC(C)CN(CC(O)C(Cc1ccccc1)NC(=O)OC1COC2OCCC12)S(=O)(=O)c1ccc(N)cc1.CCO` (stereo unspecified) (library stock concentration (final ~1000-fold dilution): 10 mM), the “NF-kB SEAP reporter activity” value (RAW-Dual [3]; agonist: LPS (TLR4) 0.1 ug/mL) is reported as 1.78, the “NF-kB SEAP reporter activity” value (RAW-Dual [3]; [4]) is reported as 1.57 and the “NF-kB SEAP reporter activity” value (RAW-Dual [3]; [5]) is reported as 1.42. The “NF-kB SEAP reporter activity” value (RAW-Dual [3]; [6]) was 1.43.

`CC(C)CN(CC(O)C(Cc1ccccc1)NC(=O)OC1COC2OCCC12)S(=O)(=O)c1ccc(N)cc1.CCO` (stereo unspecified) was tested, and the “NF-kB SEAP reporter activity” value (RAW-Dual [2]; [8]) was 1.42 and the “NF-kB SEAP reporter activity” value (RAW-Dual [2]; [9]) was 1.49.

For `COc1ccc(Cn2c3ncnc4c(ncn4Cc4ccc(OC)cc4)c-3nc2=O)cc1` (library stock concentration (final ~1000-fold dilution): 10 mM), the “NF-kB SEAP reporter activity” value (RAW-Dual [3]; agonist: LPS (TLR4) 0.1 ug/mL) was 1.73, the “NF-kB SEAP reporter activity” value (RAW-Dual [3]; [4]) was 1.45 and the “NF-kB SEAP reporter activity” value (RAW-Dual [3]; [5]) was 0.409. The “NF-kB SEAP reporter activity” value (RAW-Dual [3]; [6]) was 0.8.

For `COc1ccc(Cn2c3ncnc4c(ncn4Cc4ccc(OC)cc4)c-3nc2=O)cc1`, the “NF-kB SEAP reporter activity” value (RAW-Dual [2]; [8]) was 1.43 and the “NF-kB SEAP reporter activity” value (RAW-Dual [2]; [9]) was 2.08.

`CC(=O)c1ccc2c(c1)c1cc(C(C)=O)ccc1n2CCNC(C)C` was tested, and the “NF-kB SEAP reporter activity” value (RAW-Dual [2]; cytotoxicity flag (confluency mask): cytotoxic (confluency <70% of control), agonist: Imiquimod (TLR7) […]) was 0.147 and the “NF-kB SEAP reporter activity” value (RAW-Dual [2]; [7]) was 0.242.

In the case of `CC(=O)c1ccc2c(c1)c1cc(C(C)=O)ccc1n2CCNC(C)C` (library stock concentration (final ~1000-fold dilution): 10 mM), the “NF-kB SEAP reporter activity” value (RAW-Dual [1]; agonist: LPS (TLR4) 0.1 ug/mL) is reported as 0.301, the “NF-kB SEAP reporter activity” value (RAW-Dual [1]; [4]) is reported as 0.193 and the “NF-kB SEAP reporter activity” value (RAW-Dual [1]; [5]) is reported as 0.0764. The “NF-kB SEAP reporter activity” value (RAW-Dual [1]; [6]) was 0.183.
